Measurements as given in PubChem BioAssay.
Unmarked numbers belong to inactive results. For part of these data: Entries with a potency or affinity are not part of this list. Calls of active or inactive are those of the source. Unless noted, how the calls were made is not given here. Residues, ends and D or L forms follow the SMILES beside them. *: point of attachment. Boc = CC(C)(C)OC(=O)*

Assays:
[1] = antimalarial activity against Dd2 strain (AID 2302;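 active means growth inhibition above 50% at the single 2 µM test dose, taken to imply half-maximal potency below 2 µM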;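 further: 0% = DMSO untreated growth and 100% = chloroquine plus artemisinin killed control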); details: P. falciparum Dd2 in RBCs, LDH growth readout, 72 h; at 2 µM; stronger effect = higher value
[2] = HepG2 cytotoxicity, primary screen, cytotoxicity control for P. falciparum antimalarial project, cell-based, ATP luminescence (AID 2303;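 active means inhibition above 50%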;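 further: 0% = DMSO wells and 100% = digitonin-killed cells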); details: HepG2 viability, 24-48 h, at 10 µM, stronger effect = higher value
[3] = biological target: L-lactate dehydrogenase (Plasmodium falciparum (isolate CDC / Honduras)) (UniProt Q27743); experiment: PfLDH activity inhibition – cell lysate, 3D7 strain, counter-screen for P. falciparum growth inhibition project (AID 2304);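 further: 0% = vehicle and 100% = reference inhibitor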; details: P. falciparum 3D7 crude extract, LDH APAD/NBT absorbance; at 2 µM; stronger effect = higher value
[4] = inhibition of 3D7 malaria parasite growth – strain 3D7 (AID 2306);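 further: 0% = DMSO wells and 100% = chloroquine plus artemisinin control wells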; details: P. falciparum 3D7 erythrocytic growth, LDH absorbance, 72 h; at 2 µM; stronger effect = higher value
[5] = biological target: Calcium-dependent protein kinase 1 (Plasmodium falciparum (isolate 3D7)) (UniProt P62344); experiment: PfCDPK1 kinase inhibitors, biochemical, TCAMS library (AID 1159585; cut-off not given, nearly all actives have IC50 up to about 0.98 µM;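 further: inhibitors leave more ATP so luminescence rises with inhibition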); details: recombinant PfCDPK1, Kinase-Glo ATP depletion luminescence
[6] = biological target: Plasmodium falciparum protein kinase 6 (PK6, PF3D7_1337100) (UniProt Q8IDW1); experiment: PfPK6 kinase inhibitors, biochemical, TCAMS library (AID 1159586); details: recombinant PfPK6, Kinase-Glo ATP depletion luminescence
[7] = biological target: Protein kinase 7 (PK7), Plasmodium falciparum 3D7 (PF3D7_0213400) (UniProt Q7YTF7); experiment: inhibition of Plasmodium PK7 catalytic activity – biochemical, TCAMS antimalarial set, Kinase-Glo luminescence (AID 1159587); details: recombinant PfPK7, Kinase-Glo ATP depletion luminescence
[8] = biological target: Calcium-dependent protein kinase 4 (Plasmodium falciparum (isolate 3D7)) (UniProt Q8IBS5); experiment: PfCDPK4 kinase inhibitors, biochemical, TCAMS library (AID 1159588; cut-off not given, nearly all actives have IC50 up to about 0.91 µM); details: recombinant PfCDPK4, Kinase-Glo ATP depletion luminescence
Sequence of Calcium-dependent protein kinase 4 (Plasmodium falciparum (isolate 3D7)) (Q8IBS5 whole entry, looked up): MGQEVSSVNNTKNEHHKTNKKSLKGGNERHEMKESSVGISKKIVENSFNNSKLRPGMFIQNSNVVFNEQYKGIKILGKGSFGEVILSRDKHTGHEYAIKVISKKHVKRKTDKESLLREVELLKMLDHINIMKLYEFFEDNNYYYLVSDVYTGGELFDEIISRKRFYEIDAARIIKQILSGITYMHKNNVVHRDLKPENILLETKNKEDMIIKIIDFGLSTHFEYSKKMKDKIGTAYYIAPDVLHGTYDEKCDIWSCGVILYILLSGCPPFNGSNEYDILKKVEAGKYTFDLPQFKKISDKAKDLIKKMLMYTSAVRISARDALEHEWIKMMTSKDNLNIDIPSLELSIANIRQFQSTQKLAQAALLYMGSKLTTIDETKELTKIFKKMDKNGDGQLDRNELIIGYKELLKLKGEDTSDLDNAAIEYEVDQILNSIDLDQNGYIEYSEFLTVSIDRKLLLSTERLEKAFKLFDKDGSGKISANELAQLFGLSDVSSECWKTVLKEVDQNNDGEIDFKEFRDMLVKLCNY

Sequence of L-lactate dehydrogenase (Plasmodium falciparum (isolate CDC / Honduras)) (Q27743 whole entry, looked up): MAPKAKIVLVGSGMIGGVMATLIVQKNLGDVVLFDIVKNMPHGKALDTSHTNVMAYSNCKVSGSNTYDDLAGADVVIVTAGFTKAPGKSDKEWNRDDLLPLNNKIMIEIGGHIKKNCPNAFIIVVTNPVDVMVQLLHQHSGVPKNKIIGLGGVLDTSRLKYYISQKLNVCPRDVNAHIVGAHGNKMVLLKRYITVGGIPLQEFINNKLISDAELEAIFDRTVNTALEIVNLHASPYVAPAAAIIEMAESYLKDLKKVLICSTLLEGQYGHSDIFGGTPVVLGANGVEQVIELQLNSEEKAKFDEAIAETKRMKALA
Sequence of Protein kinase 7 (PK7), Plasmodium falciparum 3D7 (PF3D7_0213400) (Q7YTF7 1-343): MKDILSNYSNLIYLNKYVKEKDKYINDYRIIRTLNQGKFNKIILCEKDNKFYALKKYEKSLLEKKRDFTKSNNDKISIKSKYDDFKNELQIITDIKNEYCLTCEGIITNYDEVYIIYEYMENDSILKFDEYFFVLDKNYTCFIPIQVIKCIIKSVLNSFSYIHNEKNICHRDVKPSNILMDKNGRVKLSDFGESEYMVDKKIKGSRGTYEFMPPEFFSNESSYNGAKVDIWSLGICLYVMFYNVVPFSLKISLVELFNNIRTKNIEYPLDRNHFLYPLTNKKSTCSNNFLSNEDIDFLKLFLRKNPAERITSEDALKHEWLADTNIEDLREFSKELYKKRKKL
Sequence of Plasmodium falciparum protein kinase 6 (PK6, PF3D7_1337100) (Q8IDW1 1-305): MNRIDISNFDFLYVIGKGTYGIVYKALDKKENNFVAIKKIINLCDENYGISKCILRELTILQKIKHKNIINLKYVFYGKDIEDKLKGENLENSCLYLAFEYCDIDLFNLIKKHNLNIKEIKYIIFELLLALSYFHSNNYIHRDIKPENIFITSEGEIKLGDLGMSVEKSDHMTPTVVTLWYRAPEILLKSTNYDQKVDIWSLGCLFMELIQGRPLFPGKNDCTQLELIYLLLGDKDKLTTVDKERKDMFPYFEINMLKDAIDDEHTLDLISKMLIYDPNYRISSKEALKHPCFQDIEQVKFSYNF
Sequence of Calcium-dependent protein kinase 1 (Plasmodium falciparum (isolate 3D7)) (P62344 whole entry, looked up): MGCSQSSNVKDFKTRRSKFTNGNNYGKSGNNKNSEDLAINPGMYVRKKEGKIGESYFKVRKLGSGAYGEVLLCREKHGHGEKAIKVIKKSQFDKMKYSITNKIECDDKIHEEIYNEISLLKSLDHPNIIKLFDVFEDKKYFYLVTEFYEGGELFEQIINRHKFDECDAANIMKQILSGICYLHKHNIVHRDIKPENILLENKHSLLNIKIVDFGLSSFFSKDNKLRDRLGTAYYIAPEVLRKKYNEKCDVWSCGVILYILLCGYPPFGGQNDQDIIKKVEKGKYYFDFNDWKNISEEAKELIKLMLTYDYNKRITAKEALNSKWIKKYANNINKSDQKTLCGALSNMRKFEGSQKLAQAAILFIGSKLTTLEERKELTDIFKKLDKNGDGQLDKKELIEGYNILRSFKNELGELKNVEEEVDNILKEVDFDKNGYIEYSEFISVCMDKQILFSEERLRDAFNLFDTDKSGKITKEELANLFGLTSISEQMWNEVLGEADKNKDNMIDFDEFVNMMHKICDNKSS

Compound | growth inhibition [1] | inhibition [2] | inhibition [3] [%] | growth inhibition [4] | outcome [5] | outcome [6] | outcome [7] | outcome [8]
FC(F)(F)Oc1ccc(Nc2cc(-c3ccncc3)nc(-c3cccnc3)n2)cc1 | 52% (active) | 24% | 0 | 94% (active) | inactive | inactive | inactive | inactive
O=C(NCc1cccc2ccccc12)C(c1cc2ccccc2o1)N1CCN(C(c2ccccc2)c2ccccc2)CC1 (stereo not drawn) | 90% (active) | -3% | -2 | 99% (active) | inactive | inactive | inactive | inactive
Cc1cc(N[C@@H](Cc2ccccc2)C(=O)NC2CCCC2)nc(NCCc2ccc(F)cc2)n1 | 61% (active) | 21% | -2 | 100% (active) | inactive | inactive | inactive | inactive
CCCCCCC(C)c1cc(O)c2c(c1)OC(=O)CC2(CC)c1ccccn1 (stereo not drawn) | -2% | 15% | -2 | 100% (active) | inactive | inactive | inactive | inactive
CC1(C)N=C(N)N=C(N)N1c1ccc(I)cc1 | 1% | 16% | 1 | 92% (active) | inactive | inactive | inactive | inactive
COc1cc2nc(N3CCC(CNC(=O)c4ccc(-c5ccc(C(=O)N(C)C)cc5C)cc4)CC3)nc(N3CCN(C)CC3)c2cc1OC | 84% (active) | 26% | -10 | 88% (active) | inactive | inactive | inactive | inactive
COCCNCc1cccc(-c2ccc3nccc(Nc4cc(O)ccc4C)c3c2)c1 | 92% (active) | -1% | 4 | 101% (active) | inactive | inactive | inactive | inactive
CC(C)CNCc1ccc(-c2cccc(CNc3ccc4ncccc4c3)c2)cc1 | 31% | 29% | -2 | 96% (active) | inactive | inactive | inactive | inactive
NCCCN(Cc1ccc(Cl)c(Cl)c1)C(=O)Nc1ccc(Cl)c(Cl)c1 | 41% | 100% (active) | -2 | 93% (active) | inactive | inactive | inactive | inactive
Clc1cc(Nc2ncnc3sc(C#C[C@H]4CCCN4)cc23)ccc1OCc1cccnc1Cl | 93% (active) | 9% | -3 | 101% (active) | inactive | inactive | inactive | inactive
CC(C)CNCc1cccc(-c2ccc(CN(CCCN3CCN(C)CC3)C(=O)/C=C/c3ccccc3)cc2)c1 | 90% (active) | 48% | -2 | 92% (active) | inactive | inactive | inactive | inactive
COC(=O)CC[C@H](NC(=O)[C@H](C)NC(=O)OC(C)(C)C)C(=O)OC (Boc-Ala-Glu(OMe)-OMe) | 0% | 12% | -2 | 95% (active) | inactive | inactive | inactive | inactive
COc1ccc2nccc([C@@H](O)CN3CCC(NCc4ccc5cccc(O)c5n4)CC3)c2c1 | 40% | 10% | 1 | 93% (active) | inactive | inactive | inactive | inactive
CN1CCC(NCc2cccc(-c3ccc(S(=O)(=O)NCc4ccccc4)cc3)c2)CC1 | 93% (active) | 61% (active) | 0 | 100% (active) | inactive | inactive | inactive | inactive
O=C1CCCN1CCCNCc1cccc(-c2ccc(-c3nc4ccc(C(F)(F)F)cc4[nH]3)s2)c1 | 99% (active) | 19% | -4 | 100% (active) | inactive | inactive | inactive | inactive
CC(=O)c1ccc(-c2ccc(C(=O)NCCCCN3CCC(c4ccc5c(c4O)CCCC5)CC3)cc2)cc1 | 83% (active) | 87% (active) | 1 | 100% (active) | inactive | inactive | inactive | inactive
CN(C)CCCOc1c(C(C)(C)C)cc(-c2cc(C(C)(C)C)c(OCCCN(C)C)c(C(C)(C)C)c2)cc1C(C)(C)C | 99% (active) | 25% | 0 | 100% (active) | inactive | inactive | inactive | inactive
CCN(CC)CCNc1ccnc2ccc3ccccc3c12 | 67% (active) | 5% | 6 | 100% (active) | inactive | inactive | inactive | inactive

Compound | growth inhibition [1] | inhibition [2] | inhibition [3] [%] | growth inhibition [4] | outcome [5] | outcome [6] | outcome [7] | outcome [8]
CC(=O)Nc1ccc(OCCN(Cc2ccccc2C(F)(F)F)c2ccc(C#N)c(C(F)(F)F)c2)c(Cl)c1 | 78% (active) | -6% | -3 | 98% (active) | inactive | inactive | inactive | inactive
CN1CCCC(CN2CCN(Cc3cccc(-c4ccc(-c5nc6ccc(C(F)(F)F)cc6[nH]5)cc4)c3)CC2)C1 (stereo not drawn) | 96% (active) | 100% (active) | 5 | 99% (active) | inactive | inactive | inactive | inactive
CCOC(=O)c1ccc2nc(-c3ccc(C(=O)NCc4ccc(C(C)(C)C)cc4)cc3)[nH]c2c1 | 34% | -9% | -3 | 94% (active) | inactive | inactive | inactive | inactive
CC[C@H]1CN(Cc2ccccc2Br)CC[C@H]1CCCc1ccnc2ccc(O)cc12 | 2% | 12% | -4 | 86% (active) | inactive | inactive | inactive | inactive
COc1ccc(C(=O)Nc2ccc3nc(N4CCCCC4)cc(C)c3c2)cc1[N+](=O)[O-] | 7% | 17% | -9 | 96% (active) | inactive | inactive | inactive | inactive
O=C(/C=C/c1ccc(Cl)c(Cl)c1)NCCCCN1CCC(c2c[nH]c3ccccc23)CC1 | 11% | 57% (active) | -2 | 91% (active) | inactive | inactive | inactive | inactive
COC(=O)c1cccc(CNCc2cccc(-c3csc(-c4nc5ccccc5[nH]4)c3)c2)c1 | 44% | -7% | 0 | 102% (active) | inactive | inactive | inactive | inactive
Nc1ncc(-c2cccc(CCN3CCOCC3)c2)cc1-c1nc2ccc(Br)cc2[nH]1 | 98% (active) | 60% (active) | 4 | 101% (active) | inactive | inactive | inactive | inactive
O=c1c2ccccc2[nH]c2cc(Cl)ccc12 | 86% (active) | 24% | 1 | 95% (active) | inactive | inactive | inactive | inactive
Cn1c(N)c(C(=O)CSc2nnc(-c3cccs3)n2Cc2ccccc2)c(=O)n(C)c1=O | 68% (active) | -13% | -3 | 85% (active) | inactive | inactive | inactive | inactive
Cc1ccc(CNC(=O)c2cnc(N3CCN(c4ccncc4)CC3)c(Cl)c2)cc1 | 6% | 27% | -3 | 92% (active) | inactive | inactive | inactive | inactive
COc1ccc2nc3cc(Cl)ccc3c(NCCN3CCN(C)CC3)c2c1 | 99% (active) | 29% | 2 | 100% (active) | inactive | inactive | inactive | inactive
CCNc1cc(C(=O)N[C@@H](Cc2ccccc2)[C@H](O)CNC23CC4CC(CC(C4)C2)C3)cc(N2CCCCS2(=O)=O)c1 | 99% (active) | 3% | -2 | 98% (active) | inactive | inactive | inactive | inactive
CN1CCCC(CN2CCN(Cc3ccc(-c4ccc(-c5nc6ccccc6[nH]5)cc4)cc3)CC2)C1 (stereo not drawn) | 100% (active) | 69% (active) | 0 | 101% (active) | inactive | inactive | inactive | inactive
CC(=O)Nc1ncc(C(=O)Nc2cccc(-c3cccc(-c4nc5ccc(F)cc5[nH]4)c3)c2)s1 | 93% (active) | 27% | 5 | 101% (active) | inactive | inactive | inactive | inactive
O=c1cc(NCCCNCc2cc(C(F)(F)F)ccc2F)[nH]c2ccccc12 | 43% | 0% | -2 | 94% (active) | inactive | inactive | inactive | inactive
COc1cc(C)ccc1S(=O)(=O)N1CCCCC(c2ccc(C(F)(F)F)cc2)=N1 | 89% (active) | 16% | -1 | 92% (active) | inactive | inactive | inactive | inactive
Cc1cccc2[nH]c(-c3ccc(-c4ccc(NC(=O)NCc5cccc(F)c5)cc4)s3)nc12 | 43% | 70% (active) | -6 | 101% (active) | inactive | inactive | inactive | inactive
